Laboratory results reported in PubChem BioAssay (NCATS).
Results filed as inconclusive are left out. Unmarked numbers belong to inactive results. Calls of active or inactive are those of the source. Calls follow the shape of the dose curve; as a rule, active = well fitted curve in either direction with a large enough effect (not every such curve was filed as active); inconclusive = small, poorly fitted or top-dose-only effect, or another doubt; inactive = flat fitted curve, though single readings scatter.

assay: NFAT Signaling Pathway (AID 444); settings: Jurkat NFAT-bla M1, carbachol, beta-lactamase ratio, 5 h; series mostly up to 17.2 µM; activity change, negative = inhibition: at the top concentration;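 also: carbachol stimulus at about its EC50 of 1 µM final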
Procedure, shortened: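 Jurkat cells carrying an NFAT-driven β-lactamase reporter and co-transfected muscarinic M1 receptor were treated with compound plus carbachol (1 uM final, an EC50 level) for 5 h at 37 °C. CCF4 loading followed for 1 h at RT; 460/530 nm ratio gave %activity.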
% is scaled to controls: 0 for no effect and ±100 for the full control effect.

Structure (SMILES)	activity change, negative = inhibition	outcome
c1cc(-c2sc(-c3ccncc3)c(-c3ccncc3)c2-c2ccncc2)ccn1	-7.05% [at 7.69 µM]	
CCN1CCC[C@H]1CNC(=O)c1cc(S(N)(=O)=O)ccc1OC	-5.87%	
CCCCC1C(=O)N(c2ccccc2)N(c2ccccc2)C1=O	-24.1% [at 38 µM]	
Clc1ccc(Cn2c(CN3CCCC3)nc3ccccc32)cc1	-28.8% [at 38 µM]	
COc1ccccc1N1CCN(CCCNc2cc(=O)n(C)c(=O)n2C)CC1	-18.8%	
CC(C(=O)O)c1ccc(-c2ccccc2)c(F)c1 (configuration not stated)	7.83%	
CCN(CC)C(=O)c1ccc(O)c(OC)c1		inactive
C[C@@H](O)[C@H]1C(=O)N2C(C(=O)O)=C(S[C@@H]3CN[C@H](C(=O)N(C)C)C3)[C@H](C)[C@H]12	-18.7%	
CC/C(=C(\c1ccccc1)c1ccc(OCCN(C)C)cc1)c1ccccc1	-28.5%	
O=C1NCC2(CCN(CCc3ccccc3)CC2)O1		inactive
CC(=O)CCCCn1c(=O)c2c(ncn2C)n(C)c1=O		inactive
COCCCCC(=NOCCN)c1ccc(C(F)(F)F)cc1		inactive
COc1ccc(-c2coc3cc(O)cc(O)c3c2=O)cc1	29.8%	
O=C(O)c1cc(O)c2c(c1)C(=O)c1cccc(O)c1C2=O	15.1%	
C[N+](C)(C)CCCCCC[N+](C)(C)C		inactive
O=c1c(-c2ccc(O)cc2)coc2cc(O)ccc12	-1.89% [at 38 µM]	
CCCNC(=O)NS(=O)(=O)c1ccc(Cl)cc1		inactive
CC(=O)c1ccc(S(=O)(=O)NC(=O)NC2CCCCC2)cc1		inactive
NCCS	3.9% [at 38 µM]	
O=C(O)CCc1nc(-c2ccccc2)c(-c2ccccc2)o1		inactive
O=C1NC(=O)C(c2ccccc2)(c2ccccc2)N1		inactive
C[N+](C)(C)CC(=O)O	-4.41% [at 38 µM]	
